# From the supplement of paper PMC4466140
# Target: AgAbp1
# Assay: SPOT peptide array binding signal intensity (averaged, normalized) (arbitrary units (background-subtracted, floor 0; scale differs between SH3 domains)); higher = stronger binding of the SH3 domain to the peptide
# In short: (§1)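 Binding signal is given in arbitrary units that differ between domains and is the normalized, background-subtracted spot intensity averaged across replicates. Each GST-SH3 fusion from one of four yeast species was made in E. coli BL21(DE3), purified on glutathione Sepharose and incubated at 10 μg/ml overnight at 4°C on cellulose-bound synthetic 15-mer peptides in which cysteines were replaced by serines. Detection used anti-GST antibody, an HRP anti-mouse secondary and luminol, followed by imaging and Genespotter quantification.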
row,Binder,SPOT peptide array binding signal intensity
1,WRPRIVPILPYITRL,6

# Target: AgBbc1
# Assay: as above
# In short: as §1
row,Binder,SPOT peptide array binding signal intensity
1,WRPRIVPILPYITRL,13.5

# Target: AgBem1-D1
# Assay: as above
# In short: as §1
row,Binder,SPOT peptide array binding signal intensity
1,WRPRIVPILPYITRL,108

# Target: AgBzz1-D1
# Assay: as above
# In short: as §1
row,Binder,SPOT peptide array binding signal intensity
1,WRPRIVPILPYITRL,11

# Target: AgBzz1-D2
# Assay: as above
# In short: as §1
row,Binder,SPOT peptide array binding signal intensity
1,WRPRIVPILPYITRL,7.5

# Target: AgCyk3
# Assay: as above
# In short: as §1
row,Binder,SPOT peptide array binding signal intensity
1,WRPRIVPILPYITRL,9

# Target: AgFus1
# Assay: as above
# In short: as §1
row,Binder,SPOT peptide array binding signal intensity
1,WRPRIVPILPYITRL,90

# Target: AgHof1
# Assay: as above
# In short: as §1
row,Binder,SPOT peptide array binding signal intensity
1,WRPRIVPILPYITRL,132

# Target: AgHse1
# Assay: as above
# In short: as §1
row,Binder,SPOT peptide array binding signal intensity
1,WRPRIVPILPYITRL,434

# Target: AgLsb1
# Assay: as above
# In short: as §1
row,Binder,SPOT peptide array binding signal intensity
1,WRPRIVPILPYITRL,11

# Target: AgLsb4
# Assay: as above
# In short: as §1
row,Binder,SPOT peptide array binding signal intensity
1,WRPRIVPILPYITRL,22

# Target: AgMyo5
# Assay: as above
# In short: as §1
row,Binder,SPOT peptide array binding signal intensity
1,WRPRIVPILPYITRL,2.5

# Target: AgNbp2
# Assay: as above
# In short: as §1
row,Binder,SPOT peptide array binding signal intensity
1,WRPRIVPILPYITRL,140

# Target: AgRvs167
# Assay: as above
# In short: as §1
row,Binder,SPOT peptide array binding signal intensity
1,WRPRIVPILPYITRL,2

# Target: AgSho1
# Assay: as above
# In short: as §1
row,Binder,SPOT peptide array binding signal intensity
1,WRPRIVPILPYITRL,17

# Target: AgSla1-D1-D2
# Assay: as above
# In short: as §1
row,Binder,SPOT peptide array binding signal intensity
1,WRPRIVPILPYITRL,6.5

# Target: AgSla1-D3
# Assay: as above
# In short: as §1
row,Binder,SPOT peptide array binding signal intensity
1,WRPRIVPILPYITRL,4

# Target: CaAbp1-D1
# Assay: as above
# In short: as §1
row,Binder,SPOT peptide array binding signal intensity
1,WRPRIVPILPYITRL,109

# Target: CaAbp1-D2
# Assay: as above
# In short: as §1
row,Binder,SPOT peptide array binding signal intensity
1,WRPRIVPILPYITRL,92.5

# Target: CaBbc1
# Assay: as above
# In short: as §1
row,Binder,SPOT peptide array binding signal intensity
1,WRPRIVPILPYITRL,58.8

# Target: CaBem1-D1
# Assay: as above
# In short: as §1
row,Binder,SPOT peptide array binding signal intensity
1,WRPRIVPILPYITRL,22

# Target: CaBzz1-D1
# Assay: as above
# In short: as §1
row,Binder,SPOT peptide array binding signal intensity
1,WRPRIVPILPYITRL,49.5

# Target: CaBzz1-D2
# Assay: as above
# In short: as §1
row,Binder,SPOT peptide array binding signal intensity
1,WRPRIVPILPYITRL,24.2

# Target: CaCyk3
# Assay: as above
# In short: as §1
row,Binder,SPOT peptide array binding signal intensity
1,WRPRIVPILPYITRL,29.5

# Target: CaFus1
# Assay: as above
# In short: as §1
row,Binder,SPOT peptide array binding signal intensity
1,WRPRIVPILPYITRL,460

# Target: CaHof1
# Assay: as above
# In short: as §1
row,Binder,SPOT peptide array binding signal intensity
1,WRPRIVPILPYITRL,2

# Target: CaHse1
# Assay: as above
# In short: as §1
row,Binder,SPOT peptide array binding signal intensity
1,WRPRIVPILPYITRL,32

# Target: CaLsb1
# Assay: as above
# In short: as §1
row,Binder,SPOT peptide array binding signal intensity
1,WRPRIVPILPYITRL,3.5

# Target: CaLsb4
# Assay: as above
# In short: as §1
row,Binder,SPOT peptide array binding signal intensity
1,WRPRIVPILPYITRL,56

# Target: CaMyo5
# Assay: as above
# In short: as §1
row,Binder,SPOT peptide array binding signal intensity
1,WRPRIVPILPYITRL,1.5

# Target: CaNbp2
# Assay: as above
# In short: as §1
row,Binder,SPOT peptide array binding signal intensity
1,WRPRIVPILPYITRL,574

# Target: CaRvs167
# Assay: as above
# In short: as §1
row,Binder,SPOT peptide array binding signal intensity
1,WRPRIVPILPYITRL,54

# Target: CaRvs167-3
# Assay: as above
# In short: as §1
row,Binder,SPOT peptide array binding signal intensity
1,WRPRIVPILPYITRL,56

# Target: CaSho1
# Assay: as above
# In short: as §1
row,Binder,SPOT peptide array binding signal intensity
1,WRPRIVPILPYITRL,298

# Target: CaSla1-D1-D2
# Assay: as above
# In short: as §1
row,Binder,SPOT peptide array binding signal intensity
1,WRPRIVPILPYITRL,6

# Target: CaSla1-D3
# Assay: as above
# In short: as §1
row,Binder,SPOT peptide array binding signal intensity
1,WRPRIVPILPYITRL,2

# Target: ScAbp1
# Assay: as above
# In short: as §1
row,Binder,SPOT peptide array binding signal intensity
1,WRPRIVPILPYITRL,17

# Target: ScBbc1
# Assay: as above
# In short: as §1
row,Binder,SPOT peptide array binding signal intensity
1,WRPRIVPILPYITRL,4.25

# Target: ScBem1-D1
# Assay: as above
# In short: as §1
row,Binder,SPOT peptide array binding signal intensity
1,WRPRIVPILPYITRL,1

# Target: ScBzz1-D1
# Assay: as above
# In short: as §1
row,Binder,SPOT peptide array binding signal intensity
1,WRPRIVPILPYITRL,1.5

# Target: ScBzz1-D2
# Assay: as above
# In short: as §1
row,Binder,SPOT peptide array binding signal intensity
1,WRPRIVPILPYITRL,15.5

# Target: ScCyk3
# Assay: as above
# In short: as §1
row,Binder,SPOT peptide array binding signal intensity
1,WRPRIVPILPYITRL,33

# Target: ScFus1
# Assay: as above
# In short: as §1
row,Binder,SPOT peptide array binding signal intensity
1,WRPRIVPILPYITRL,75

# Target: ScHof1
# Assay: as above
# In short: as §1
row,Binder,SPOT peptide array binding signal intensity
1,WRPRIVPILPYITRL,365

# Target: ScHse1
# Assay: as above
# In short: as §1
row,Binder,SPOT peptide array binding signal intensity
1,WRPRIVPILPYITRL,636

# Target: ScLsb1
# Assay: as above
# In short: as §1
row,Binder,SPOT peptide array binding signal intensity
1,WRPRIVPILPYITRL,32.5

# Target: ScLsb2
# Assay: as above
# In short: as §1
row,Binder,SPOT peptide array binding signal intensity
1,WRPRIVPILPYITRL,7

# Target: ScLsb3
# Assay: as above
# In short: as §1
row,Binder,SPOT peptide array binding signal intensity
1,WRPRIVPILPYITRL,148

# Target: ScLsb4
# Assay: as above
# In short: as §1
row,Binder,SPOT peptide array binding signal intensity
1,WRPRIVPILPYITRL,18.5

# Target: ScMyo3
# Assay: as above
# In short: as §1
row,Binder,SPOT peptide array binding signal intensity
1,WRPRIVPILPYITRL,2

# Target: ScMyo5
# Assay: as above
# In short: as §1
row,Binder,SPOT peptide array binding signal intensity
1,WRPRIVPILPYITRL,0.5

# Target: ScNbp2
# Assay: as above
# In short: as §1
row,Binder,SPOT peptide array binding signal intensity
1,WRPRIVPILPYITRL,224

# Target: ScPex13
# Assay: as above
# In short: as §1
row,Binder,SPOT peptide array binding signal intensity
1,WRPRIVPILPYITRL,1

# Target: ScRvs167
# Assay: as above
# In short: as §1
row,Binder,SPOT peptide array binding signal intensity
1,WRPRIVPILPYITRL,251

# Target: ScSho1
# Assay: as above
# In short: as §1
row,Binder,SPOT peptide array binding signal intensity
1,WRPRIVPILPYITRL,182

# Target: ScSla1-D1-D2
# Assay: as above
# In short: as §1
row,Binder,SPOT peptide array binding signal intensity
1,WRPRIVPILPYITRL,≤ 0

# Target: ScSla1-D3
# Assay: as above
# In short: as §1
row,Binder,SPOT peptide array binding signal intensity
1,WRPRIVPILPYITRL,≤ 0

# Target: SpAbp1-D1
# Assay: as above
# In short: as §1
row,Binder,SPOT peptide array binding signal intensity
1,WRPRIVPILPYITRL,36

# Target: SpBbc1
# Assay: as above
# In short: as §1
row,Binder,SPOT peptide array binding signal intensity
1,WRPRIVPILPYITRL,7

# Target: SpBzz1-D1
# Assay: as above
# In short: as §1
row,Binder,SPOT peptide array binding signal intensity
1,WRPRIVPILPYITRL,179

# Target: SpBzz1-D2
# Assay: as above
# In short: as §1
row,Binder,SPOT peptide array binding signal intensity
1,WRPRIVPILPYITRL,1.5

# Target: SpCyk3
# Assay: as above
# In short: as §1
row,Binder,SPOT peptide array binding signal intensity
1,WRPRIVPILPYITRL,10

# Target: SpHof1
# Assay: as above
# In short: as §1
row,Binder,SPOT peptide array binding signal intensity
1,WRPRIVPILPYITRL,14.5

# Target: SpHof1-2
# Assay: as above
# In short: as §1
row,Binder,SPOT peptide array binding signal intensity
1,WRPRIVPILPYITRL,18.5

# Target: SpHof1-3
# Assay: as above
# In short: as §1
row,Binder,SPOT peptide array binding signal intensity
1,WRPRIVPILPYITRL,328

# Target: SpHse1
# Assay: as above
# In short: as §1
row,Binder,SPOT peptide array binding signal intensity
1,WRPRIVPILPYITRL,315

# Target: SpLsb1
# Assay: as above
# In short: as §1
row,Binder,SPOT peptide array binding signal intensity
1,WRPRIVPILPYITRL,3

# Target: SpLsb4
# Assay: as above
# In short: as §1
row,Binder,SPOT peptide array binding signal intensity
1,WRPRIVPILPYITRL,157

# Target: SpMyo1
# Assay: as above
# In short: as §1
row,Binder,SPOT peptide array binding signal intensity
1,WRPRIVPILPYITRL,107

# Target: SpNbp2
# Assay: as above
# In short: as §1
row,Binder,SPOT peptide array binding signal intensity
1,WRPRIVPILPYITRL,55.5

# Target: SpPex13
# Assay: as above
# In short: as §1
row,Binder,SPOT peptide array binding signal intensity
1,WRPRIVPILPYITRL,6.5

# Target: SpRvs167
# Assay: as above
# In short: as §1
row,Binder,SPOT peptide array binding signal intensity
1,WRPRIVPILPYITRL,167

# Target: SpSla1-D1-D2
# Assay: as above
# In short: as §1
row,Binder,SPOT peptide array binding signal intensity
1,WRPRIVPILPYITRL,≤ 0

# Target: SpSla1-D3
# Assay: as above
# In short: as §1
row,Binder,SPOT peptide array binding signal intensity
1,WRPRIVPILPYITRL,≤ 0
